Results from PubChem BioAssay AID588683 (Broad Institute, 2011).
Entries with a potency or affinity are not part of this list.

Biological target: Kelch-like ECH-associated protein 1 (Homo sapiens) + Nuclear factor erythroid 2-related factor 2 (Homo sapiens) (UniProt Q14145+Q16236)
Test: disruptors of Keap1 binding to Nrf2 peptide – biochemical, fluorescence polarization, cherry-picked samples, dose response (AID 588683);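 note: Kelch domain of Keap1 binding a fluorescein-labelled 9mer Nrf2 peptide; more negative means stronger inhibition of peptide binding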
Settings: plate reader; series mostly up to 26 µM; activity change, negative = inhibition: at the top concentration; call rule not given here

Chain of Kelch-like ECH-associated protein 1 (Homo sapiens) + Nuclear factor erythroid 2-related factor 2 (Homo sapiens) (Q14145 whole entry, looked up, the tested form may be a part): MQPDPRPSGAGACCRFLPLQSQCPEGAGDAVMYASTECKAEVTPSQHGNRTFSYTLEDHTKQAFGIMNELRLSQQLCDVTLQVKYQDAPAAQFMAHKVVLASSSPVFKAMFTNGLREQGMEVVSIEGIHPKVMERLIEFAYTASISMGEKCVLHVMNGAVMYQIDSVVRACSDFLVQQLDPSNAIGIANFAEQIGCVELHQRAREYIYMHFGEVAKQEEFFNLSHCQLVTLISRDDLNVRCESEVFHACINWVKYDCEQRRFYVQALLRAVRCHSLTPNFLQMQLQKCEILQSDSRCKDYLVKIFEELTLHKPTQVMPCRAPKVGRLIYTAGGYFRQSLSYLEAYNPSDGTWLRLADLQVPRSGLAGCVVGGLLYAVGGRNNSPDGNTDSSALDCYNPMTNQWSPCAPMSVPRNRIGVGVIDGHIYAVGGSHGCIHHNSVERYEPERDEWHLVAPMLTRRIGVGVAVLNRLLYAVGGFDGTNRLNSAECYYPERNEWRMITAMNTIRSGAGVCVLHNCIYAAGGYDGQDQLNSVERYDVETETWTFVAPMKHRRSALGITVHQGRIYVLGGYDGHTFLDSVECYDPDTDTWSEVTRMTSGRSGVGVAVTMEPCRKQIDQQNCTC
Chain of Kelch-like ECH-associated protein 1 (Homo sapiens) + Nuclear factor erythroid 2-related factor 2 (Homo sapiens) (Q16236 whole entry, looked up, the tested form may be a part): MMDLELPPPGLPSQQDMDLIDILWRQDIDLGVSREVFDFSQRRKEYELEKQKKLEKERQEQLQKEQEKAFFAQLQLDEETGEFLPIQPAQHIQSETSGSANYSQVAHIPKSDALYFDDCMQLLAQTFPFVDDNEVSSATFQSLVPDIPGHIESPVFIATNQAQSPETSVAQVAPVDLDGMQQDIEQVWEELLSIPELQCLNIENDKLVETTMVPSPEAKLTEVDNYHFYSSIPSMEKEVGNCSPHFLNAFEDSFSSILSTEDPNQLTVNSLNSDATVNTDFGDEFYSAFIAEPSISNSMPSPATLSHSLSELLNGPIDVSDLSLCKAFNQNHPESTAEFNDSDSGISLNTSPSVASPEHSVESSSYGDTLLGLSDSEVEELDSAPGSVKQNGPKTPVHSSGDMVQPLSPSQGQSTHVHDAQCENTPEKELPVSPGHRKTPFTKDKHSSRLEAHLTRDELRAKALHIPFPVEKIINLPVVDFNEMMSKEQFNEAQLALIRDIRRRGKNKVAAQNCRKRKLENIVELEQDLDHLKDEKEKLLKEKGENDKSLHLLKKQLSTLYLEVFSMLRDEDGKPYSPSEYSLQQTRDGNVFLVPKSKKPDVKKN

Activity change, negative = inhibition, inactive:
O=c1[nH]c(/C=C/c2cccc3ccccc23)nc2ccccc12 11.9%, CCC(=O)c1cn(CC(=O)Nc2ccc(OC)cc2)c2ccccc12 2.85%, c1ccc(Nc2nc3ccccc3n3nnnc23)cc1 -21.3%, CC1(C)CC(=O)C(N=Nc2c(F)cccc2F)=C(O)C1 1.16%, COc1cccc(C2=CC(c3cccs3)n3nnnc3N2)c1 (centres undefined) -16.2%, CCCCC1OC2(C)OC(=N)C1(C#N)C(C#N)(C#N)C2c1ccccc1 (centres undefined) -7.41%, c1ccc(-c2cn3nc4c(nc3n2)CCCC4)cc1 0.291%, O=C(CCN1C(=O)/C(=C/c2ccco2)SC1=S)Nc1ccc(O)cc1C(=O)O 4.28%, O=S(=O)(Nc1ncccn1)c1ccc(NC(=S)NCc2cccnc2)cc1 -14.6%, COc1ccc(N=Nc2nc3ccc(Br)cc3n2C)cc1 -21.9%, O=C1C(=Cc2ccco2)CCC1=Cc1ccco1 24.2%, NC(=O)CC(NC(=O)Cc1cccc2ccccc12)c1ccc(NCc2ccccc2)c([N+](=O)[O-])c1 (centres undefined) -0.628%, CN1/C(=C\C=C(/C#N)C(=O)Nc2ccc(Cl)cc2)C(C)(C)c2ccccc21 19.3%, CC(C)(C)c1ccccc1NC(=O)NC1CCN(Cc2c(F)cccc2Cl)CC1 -6.22%, COc1cc(C#Cc2c(C=O)n(C)c3ccccc23)cc(OC)c1 -4.77%, COc1cc(CO)ccc1Oc1nc2ccccc2n2cnnc12 -3.41%, Cc1ccc(-c2nc3sc(C#N)c(N)n3c(=O)c2C#N)cc1 64.5%, CCCc1nc2oc3cc(OC)ccc3c(=O)c2c(=O)n1Cc1ccco1 -1.14%, CCC1OC2(C)OC(=N)C1(C#N)C(C#N)(C#N)C2c1ccccc1 (centres undefined) -2.42%
